This is part of a sample that, as a whole, favours compounds with a hit. Of some 83,000 tested, about 20% had one in any assay.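 Assay: single dose, 48 h. Readout: percent growth (0 = no net growth; negative = cell death). Active: <10.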 A number with no mark means an inactive call. The source made the active and inactive calls.
The compounds below were run on OVCAR-3 ovarian (assay: NCI-60 one-dose screen, 48 h (100 = growth as untreated, 0 = no growth, -100 = all killed)). Conditions: 10 µM unless noted.
Procedure: Growth inhibition of the OVCAR-3 human tumor cell line is measured as a screen for anti-cancer activity. Cells are grown in 96 well plates and exposed to the test compound for 48 hours. Compounds are tested at a single concentration, which is 10^-5 M for most compounds. The reported endpoint is percent growth (GI% or GIPRCNT), where numbers from 0 - 100% represent growth inhibition, and numbers from -100% - 0 represent cell death. For example, a value of 40 represents 60% growth inhibition. A value of 0 means no net growth occurred over the course of the experiment. A value of -40 indicates 40% of cells at the beginning of the experiment died by the end of the experiment. A value of -100 means all cells are dead at the end of the experiment.
NCI-60 Human Tumor Cell Lines Screen was performed using the standard one-dose NCI protocol, which is described in more detail at https://dtp.cancer.gov/discovery_development/nci-60/default.htm.
Compounds with GIPRCNT values below 10 were considered active. Activity score was based on GIPRCNT using the following formula: […]
Score is 0 for GIPRCNT values of 100 or above, 50 for GIPRCNT values of 0, and 100 for GIPRCNT values of -100.

SMILES	growth
COc1ccc(-c2cc(C(=O)N3N=C(c4ccc(N)cc4)CC3c3ccc(Cl)cc3)c3cc(OC)ccc3n2)cc1 (stereo not given)	42.7%
O=c1oc2c(cnc3ccccc32)cc1-c1cccc(Cl)c1	112%
CCn1cc(C(=O)N/N=C/c2ccccc2)c(=O)c2cc(F)c(N3CCNC(C)C3)c(F)c21 (stereo not given)	-75% (active)
COc1ccc(/C=C2\CN(C(=O)C(Cl)Cl)C/C(=C\c3ccc(OC)c(OC)c3)C2=O)cc1OC	-16.6% (active)
COc1cc(/C=C/c2cc(/C=C/c3ccc(O)c(OC)c3)n(C(=O)Nc3ccc(Cl)cc3)n2)ccc1O	-11% (active)
CN(C)c1ccc(CNCCO)cc1	104%
Nc1ccc(Br)cc1C(F)(F)F	120%
C=CN(C(=O)N1CCN(c2cc3c(cc2F)c(=O)c(C(=O)O)cn3C2CC2)CC1)c1nc(-c2ccccc2)cs1	108%
CCOC(=O)c1cnn(CC(C)O)c1NC(=O)NCc1ccccc1C(F)(F)F (stereo not given)	108%
Cc1cn(C)cn1	108%
O=[N+]([O-])c1c(O)c(Cl)cc(Cl)c1Cl	111%
Clc1ccc(-c2nc(C(Cl)Cl)nc3cc(-c4ccccc4)nn23)cc1	-10.2% (active)
NCCCNc1nc2ccccc2c2c(=O)c3cc(Cl)ccc3sc12	-60% (active)
COc1ccc(/C=C/C(c2cc(OC)c(OC)c(OC)c2)n2cncn2)cc1O (stereo not given)	15.7%
O=C(CN1C(=O)S/C(=C\C(Cl)=C\c2ccccc2)C1=O)NC1CCS(=O)(=O)C1 (stereo not given)	19.4%
COC1C(O)CC(OC2CC(OC3CC(O[C@@H]4C(=O)c5c(cc6cc(OC7CC(OC8CC(O)C(O)C(C)O8)C(O)C(C)O7)c(C)c(O)c6c5O)CC4[C@H](OC)C(=O)O)OC(C)C3O)OC(C)C2O)OC1C (stereo not given in full)	18%
CN(C)CCCC1(c2ccc(F)cc2)OCc2cc(-c3csc4ccccc34)ccc21 (stereo not given)	-58.2% (active)
COCCOC(C)C(/C=N/NC(N)=S)=N/NC(N)=S (stereo not given)	13.9%
CN(C)/C(N)=N/N=C(\c1ccccc1)c1ccccn1	93.7%
COc1cc2c(cc1OCCCN1CCN(C(=S)SCCC(C#N)(c3ccccc3)c3ccccc3)CC1)N=C[C@@H]1CCCN1C2=O	-89.3% (active)

SMILES	growth
O=C(/C=C/c1ccccc1Cl)c1cccc(OCCCCOc2cccc(C(=O)/C=C/c3ccccc3Cl)c2)c1	112%
C=C1C(=O)O[C@H]2[C@H]1CC/C(CNC(=O)Cc1c[nH]c3ccccc13)=C\CC[C@@]1(C)O[C@@H]21	-5.5% (active)
COc1ccc(C2[C@@H](c3ccccc3)C(=O)N2c2cc(OC)c(OC)c(OC)c2)cc1F (stereo not given in full)	9.25% (active)
CCOC(=O)NC(=S)n1oc(=O)c2ccccc21	105%
Oc1c(CN2CCC(N3CCOCC3)CC2)cc(Cc2cc(CN3CCC(N4CCOCC4)CC3)c(O)c3ncccc23)c2cccnc12	19.6%
CS(=O)(=O)Nc1cc(-c2ccc3ncnc(Nc4ccc5c(cnn5Cc5ccncc5)c4)c3c2)cnc1Cl	37%
C#CCOc1cccc(Nc2ncnc3c2ncn3C2CCN(C(=O)CCl)C2)c1 (stereo not given)	-90.9% (active)
Cc1ccc(C(=O)c2ccc(CC(=O)N/N=C/c3cccc(O)c3O)n2C)cc1	23.5%
Nc1c(Cl)cc(/C=C2\C=Cc3ccccc32)cc1Cl	111%
CN(C)c1ccc(/C=N\NC(=O)c2ccc3nc(-c4ccc(Cl)cc4)[nH]c3c2)cc1	70.7%
C=C[C@@]1(C)CC(=O)[C@@H](C(C)(C)c2cn(C)c3ccc(Br)cc23)C[C@@H]1O[Si](C)(C)C(C)(C)C	103%
N#Cc1c(-c2ccccc2)nc2c(c(-c3ccc(Cl)cc3)nn2-c2ccccc2)c1-c1ccc([N+](=O)[O-])cc1	126%
COc1ccc(N=C2NN=C(c3c[nH]c4ccccc34)CS2)cc1OC	-9.06% (active)
O=c1cc(C(F)(F)F)c2cc(-c3cc4ccccc4c(=O)o3)c(O)cc2o1	56.9%
Cc1nn(-c2ccc([N+](=O)[O-])cc2)c2ncnc(N/N=C/c3ccccc3O)c12	27.3%
COc1ccc(Oc2ccc(/C=C/C(=O)c3cc4ccccc4oc3=O)cc2)cc1	107%
CC(C)(C)c1ccc(C(=O)N/N=C/c2ccc(O)cc2O)cc1	12.1%
COc1ccc(-c2cn(Cc3cc4ccccc4s3)nn2)cc1OCCN1CCCCC1	74.6%
C=CCn1cc(-c2nc3ccccc3s2)c2cc(-c3ccc4c5c(cccc35)C(=O)N(CCO)C4=O)ccc21	105%
Cc1nc2sc(C(=O)Nc3ccccn3)c(N)c2cc1C(C)O (stereo not given)	76.5%

Reference: PubChem BioAssay (NCI)
